Measured values taken from the supplement of paper PMC10127200.
Where a name gives a salt, the structure may show the parent alone.

What was measured:
Experiment in all cases: Euclidean distance of Cell Painting phenotypic profile (signed KS, 77 features) to DMSO centroid (dimensionless distance); 5 or 10 uM (library dependent); higher = stronger phenotypic change vs DMSO (phenoactivity)
Details in all cases: 48 h
786-O = test system: 786-O
Method in brief: (§1)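 At 10 or 5 uM, as set by the library, and 0.1% DMSO final, compounds were applied for 48 h to five cancer lines and one healthy fibroblast line. Stained cells were imaged confocally at 20X in 9 fields per well, and Harmony extracted 77 features scored as signed Kolmogorov-Smirnov statistics against vehicle wells on the same plate. Profiles underwent plate-position correction, correlation weighting and replicate averaging at the top dose. Phenoactivity is the Euclidean distance from each such profile to the median vehicle profile.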

A549 = test system: A549
Method in brief: as §1

DU145 = test system: DU145
Method in brief: as §1

FB = test system: FB
Method in brief: as §1

HEPG2 = test system: HEPG2
Method in brief: as §1

OVCAR4 = test system: OVCAR4
Method in brief: as §1

| SMILES | Euclidean distance (786-O) | Euclidean distance (A549) | Euclidean distance (DU145) | Euclidean distance (FB) | Euclidean distance (HEPG2) | Euclidean distance (OVCAR4) |
| --- | --- | --- | --- | --- | --- | --- |
| COc1cc2ncnc(Nc3cccc(Cl)c3F)c2cc1OC(=O)N1CCN(C)C[C@H]1C | 1.15 | 2.05 | 1.72 | 1.4 | 0.691 | 1.33 |
| C[C@H]1CNCCCN1S(=O)(=O)c1cccc2cncc(F)c12 [Ripasudil (K-115) hydrochloride dihydrate] | 2.28 | 0.784 | 2.78 | 2.01 | 1.34 | 1.12 |
| Cc1cnc(NC(=O)Nc2cc(Br)c(C)cc2OC[C@@H]2CNCCO2)cn1 | 2.52 | 1.52 | 1.04 | 1.52 | 2.15 | 3.62 |
| CCC[C@@H]1C[C@@H](C(=O)N[C@@H]([C@H]2O[C@H](SC)[C@H](O)[C@@H](O)[C@H]2O)[C@H](C)Cl)N(C)C1 [Clindamycin HCl] | 1.06 | 0.576 | 0.99 | 0.761 | 0.82 | 0.755 |
| Nc1ccc(C(=O)O)c(O)c1 [Sodium 4-Aminosalicylate] | 1.34 | 2.62 | 1.27 | 2.47 | 1.02 | 1.43 |
| CNCC[C@H](Oc1cccc2ccccc12)c1cccs1 [Duloxetine HCl] | 1.15 | 1.43 | 1.55 | 1.48 | 2.34 | 1.46 |
| CCCN(CCC)CCc1cccc2c1CC(=O)N2 [Ropinirole HCl] | 1.32 | 1.01 | 0.736 | 1.3 | 0.483 | 1.2 |
| COc1cc2ncnc(Nc3cccc(Cl)c3)c2cc1OC [AG-1478 (Tyrphostin AG-1478)] | 1.39 | 1.29 | 1.45 | 1.21 | 0.941 | 0.649 |
| Oc1c(Cl)cc(Cl)c2cccnc12 [Chloroxine] | 2.07 | 2.64 | 1.54 | 1.48 | 2.06 | 2.02 |
| Cc1cc(S(=O)(=O)O)c2c(C)ccc(C(C)C)cc1-2 [Sodium gualenate] | 1.2 | 0.401 | 0.867 | 1.3 | 1.18 | 1.13 |
| CCOc1cc([C@@H](CS(C)(=O)=O)N2C(=O)c3cccc(NC(C)=O)c3C2=O)ccc1OC | 1.2 | 0.481 | 1.78 | 0.934 | 0.783 | 0.611 |
| CN1CCC(=C2c3ccccc3C=Cc3ccccc32)CC1 [Cyproheptadine hydrochloride] | 0.781 | 1.06 | 1.24 | 1.89 | 2.26 | 0.968 |
| CC[N+](CC)(CC)CCOc1cccc(OCC[N+](CC)(CC)CC)c1OCC[N+](CC)(CC)CC [Gallamine Triethiodide] | 0.82 | 0.878 | 1.08 | 1.22 | 1.06 | 1.04 |
| O=c1ccc2cc(O)c(O)cc2o1 [Esculetin] | 1.31 | 0.797 | 1.69 | 0.959 | 1.2 | 0.988 |
| C[C@@H](O)[C@H]1C(=O)N2C(C(=O)O)=C(S[C@@H]3CN[C@H](C(=O)N(C)C)C3)[C@H](C)[C@H]12 [Meropenem] | 1.75 | 1.63 | 0.873 | 1.2 | 1.05 | 1.15 |
| CC1=C(C(=O)O)N2C(=O)[C@@H](NC(=O)[C@H](N)c3ccc(O)cc3)[C@H]2SC1 [Cefadroxil hydrate] | 1.09 | 0.5 | 0.78 | 0.785 | 0.893 | 0.794 |
| O=C(c1c(F)ccc(NS(=O)(=O)N2CC[C@@H](F)C2)c1F)c1c[nH]c2ncc(-c3cnc(C4CC4)nc3)cc12 | 1.42 | 1.86 | 2.02 | 2.6 | 1.2 | 1.44 |
| CC1=C(C(=O)O)N2C(=O)[C@@H](NC(=O)[C@H](N)C3=CCC=CC3)[C@H]2SC1 [Cephradine monohydrate] | 1.65 | 0.779 | 2.12 | 0.776 | 0.698 | 0.618 |
| COc1ccnc(C[S+]([O-])c2nc3cc(-n4cccc4)ccc3[nH]2)c1C (centres undefined) [Ilaprazole] | 1.22 | 1.57 | 1.17 | 1.23 | 0.928 | 1.27 |
| C[C@H]1[C@H](C)CC[C@]2(C(=O)O[C@@H]3O[C@H](CO[C@@H]4O[C@H](CO)[C@@H](O[C@@H]5O[C@@H](C)[C@H](O)[C@@H](O)[C@H]5O)[C@H](O)[C@H]4O)[C@@H](O)[C@H](O)[C@H]3O)CC[C@]3(C)C(=CC[C@@H]4[C@@]5(C)C[C@@H](O)[C@H](O)[C@@](C)(CO)[C@@H]5[C@H](O)C[C@]43C)[C@H]12 [Madecassoside] | 0.76 | 0.636 | 0.932 | 1.03 | 0.483 | 1.28 |
| C[C@]12CC[C@@H]3c4ccc(O)cc4C[C@@H](CCCCCCCCC[S+]([O-])CCCC(F)(F)C(F)(F)F)[C@H]3[C@@H]1CC[C@@H]2O (some centres undefined) [Fulvestrant] | 1.83 | 1.67 | 0.894 | 1.18 | 0.76 | 1.56 |
| C[C@H](N[C@@H](CCc1ccccc1)C(=O)O)C(=O)N1CCC[C@H]1C(=O)O [Enalaprilat Dihydrate] | 1.22 | 1.17 | 0.803 | 0.927 | 0.793 | 1 |
| O=C(O)c1ccccc1O [Salicylic acid] | 0.877 | 0.32 | 0.898 | 0.648 | 0.308 | 1.08 |
| CC(C)(C)c1cc(C(C)(C)C)c(NC(=O)c2c[nH]c3ccccc3c2=O)cc1O [Ivacaftor (VX-770)] | 2.11 | 2.23 | 1.21 | 0.989 | 1.96 | 1.56 |
| O=C(NCC(O)CO)c1c(I)c(C(=O)NCC(O)CO)c(I)c(N(CCO)C(=O)CO)c1I (centres undefined) [Ioversol] | 0.684 | 0.636 | 0.983 | 0.679 | 0.876 | 1.14 |

| SMILES | Euclidean distance (786-O) | Euclidean distance (A549) | Euclidean distance (DU145) | Euclidean distance (FB) | Euclidean distance (HEPG2) | Euclidean distance (OVCAR4) |
| --- | --- | --- | --- | --- | --- | --- |
| Nc1ccc(S(N)(=O)=O)cc1 [Sulfanilamide] | 0.866 | 0.563 | 0.913 | 0.819 | 0.645 | 1.21 |
| Fc1cc(-c2cccc3ncc(-c4cnn(C5CCNCC5)c4)nc23)cc(F)c1CN1CCOCC1 | 2.09 | 3.31 | 2.11 | 3.84 | 2.39 | 1.28 |
| CN(C)CCN(Cc1ccccc1)c1ccccn1 [Tripelennamine HCl] | 1.42 | 0.863 | 0.966 | 1.05 | 0.581 | 1.72 |
| CN(Cc1cnc2nc(N)nc(N)c2n1)c1ccc(C(=O)N[C@@H](CCC(=O)O)C(=O)O)cc1 [Methotrexate disodium] | 2.05 | 3.23 | 0.912 | 0.603 | 1.47 | 2.39 |
| CC(C)Cn1cnc2c(N)nc3ccccc3c21 [Imiquimod] | 0.967 | 1.15 | 0.652 | 0.784 | 0.448 | 0.537 |
| N[C@@H]1CONC1=O [D-Cycloserine] | 1.67 | 1.18 | 1.43 | 0.939 | 0.865 | 0.96 |
| C=C[C@@H]1C[C@]1(NC(=O)[C@@H]1C[C@@H]2CN1C(=O)[C@H](C(C)(C)C)NC(=O)O[C@@H]1C[C@H]1CCCCCc1nc3ccc(OC)cc3nc1O2)C(=O)NS(=O)(=O)C1CC1 [Grazoprevir] | 1.16 | 1.31 | 1.33 | 1.88 | 0.937 | 1.22 |
| O=C(O)Cc1ccccc1Nc1c(Cl)cccc1Cl [Diclofenac Diethylamine] | 0.84 | 0.842 | 0.728 | 0.689 | 0.397 | 0.97 |
| CCCN[C@H]1CCc2nc(N)sc2C1 [Pramipexole dihydrochloride] | 0.969 | 0.801 | 1.16 | 1.09 | 0.46 | 1.16 |
| CC(=O)OCC(COC(C)=O)OC(C)=O [Triacetin] | 1.28 | 0.762 | 1.03 | 1.11 | 1.02 | 0.787 |
| O=C1C(N(CO)C(=O)NCO)N(CO)C(=O)N1CO (centres undefined) [Diazolidinyl urea] | 0.723 | 0.505 | 1.01 | 0.783 | 0.465 | 0.927 |
| CN(C)C(=O)N[C@H]1CC[C@H](CCN2CCN(c3cccc(Cl)c3Cl)CC2)CC1 [Cariprazine HCl] | 1.25 | 1.41 | 1.47 | 1.58 | 1.63 | 0.982 |
| OC(CCN1CCCCC1)(c1ccccc1)C1CC2C=CC1C2 (centres undefined) [Biperiden HCl] | 0.618 | 0.662 | 0.98 | 1.08 | 1.01 | 0.843 |
| CCc1c(C)[nH]c2c1C(=O)C(CN1CCOCC1)CC2 (centres undefined) [Molindone hydrochloride] | 1.11 | 0.479 | 0.934 | 0.703 | 0.317 | 0.874 |
| COc1nc(C)cnc1NS(=O)(=O)c1cccnc1-c1ccc(-c2nnco2)cc1 [Zibotentan (ZD4054)] | 1.49 | 0.567 | 0.656 | 0.844 | 1.11 | 0.898 |
| N#CCCCSC(=N)N [Kevetrin hydrochloride] | 1.5 | 0.842 | 1.04 | 0.849 | 0.473 | 0.902 |
| CS(=O)(=O)CCNCc1ccc(-c2ccc3ncnc(Nc4ccc(OCc5cccc(F)c5)c(Cl)c4)c3c2)o1 [Lapatinib ditosylate monohydrate] | 4.93 | 3.12 | 2.25 | 2.59 | 3.3 | 3.37 |
| CC(=O)c1ccc(S(=O)(=O)NC(=O)NC2CCCCC2)cc1 [Acetohexamide] | 0.925 | 0.868 | 0.836 | 1.19 | 0.469 | 0.995 |
| COc1cc2ncnc(Nc3ccc(F)c(Cl)c3)c2cc1OCCCN1CCOCC1 [Gefitinib hydrochloride] | 1.01 | 1.23 | 1.18 | 0.779 | 0.482 | 1.31 |
| C=C[C@]1(C)C[C@@H](OC(=O)CS[C@@H]2C[C@H]3CC[C@@H](C2)N3C)[C@]2(C)[C@H](C)CC[C@]3(CCC(=O)[C@H]32)[C@@H](C)[C@@H]1O [Retapamulin] | 1.44 | 1.81 | 1.32 | 1.51 | 1.51 | 1.59 |
| O=C(O)C1=CO[C@@H](O[C@@H]2O[C@H](CO)[C@@H](O)[C@H](O)[C@H]2O)[C@@H]2C(CO)=CC[C@H]12 [Geniposidic acid] | 0.817 | 0.758 | 0.684 | 0.819 | 0.985 | 0.756 |
| C#CCN[C@@H]1CCc2ccccc21 [Rasagiline Mesylate] | 1.19 | 0.608 | 0.782 | 0.686 | 1.01 | 1.18 |
| C[C@@H]1C[C@H]2[C@@H]3C[C@H](F)C4=CC(=O)C=C[C@]4(C)[C@@]3(F)[C@@H](O)C[C@]2(C)[C@@]1(OC(=O)c1ccco1)C(=O)SCF [fluticasone furoate] | 2.17 | 2.7 | 2.56 | 2.29 | 1.53 | 1.72 |
| COc1cc(CNC(=O)CCCC/C=C\C(C)C)ccc1O [Zucapsaicin] | 0.772 | 0.503 | 0.672 | 0.743 | 0.98 | 1.01 |
